Results filed as inconclusive are left out. Entries that show only a call come without a potency. Active and inactive are the calls of the source. Calls come from the whole dose curve; as a rule, active = well fitted curve in the direction sought with a large enough effect in the repeat runs; inconclusive = weak or mixed curves; inactive = no such curve, though single readings can be large; an effect the other way counts as inactive or inconclusive.
Assay: qHTS RealTime-Glo MT Cell Viability Assay in HepG2 cells - 24 hour (AID 1224867)
Conditions: RealTime-Glo luminescence; series mostly up to 76.8 µM
How it was run: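 Viability was tracked continuously by NanoLuc luminescence from prosubstrate reduced by living HepG2 cells, at successive time points over 40 h of compound exposure. Cells with reagent were preincubated 5 h at 37 °C before compound addition.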
Note: nearly all actives have a fitted effect of over 50% in size.
Potency is the fitted concentration of half-maximal effect.

| Compound | Potency |
| --- | --- |
| Cc1c(C(=O)NN2CCCCC2)nn(-c2ccc(Cl)cc2Cl)c1-c1ccc(Cl)cc1 | inactive |
| CC(CCO)CCc1ccccc1 (stereo unspecified) | inactive |
| CCCc1c(OCCCOc2ccc(OCC(=O)O)cc2)ccc(C(C)=O)c1O | inactive |
| O=C(N[C@@H](c1ccccc1)[C@@H]1CCCCN1)c1cccc(C(F)(F)F)c1Cl | 43.6 µM (active) |
| CCC(=O)Oc1ccc(/C(CC)=C(\CC)c2ccc(OC(=O)CC)cc2)cc1 | inactive |
| C[Si](NC1CCCCC1)(NC1CCCCC1)NC1CCCCC1 | inactive |
| C[N+](C)(C)CCOC(N)=O | inactive |
| CCOC(=O)N1CCC(n2c(=O)[nH]c3cc(Cl)ccc32)CC1 | inactive |
| C(=C\c1ccccc1)/CN1CCN(C(c2ccccc2)c2ccccc2)CC1 | inactive |
| C=CC(C)(C)CC(=O)OC | inactive |
| CCCCCCCCCCCC(=O)[O][Sn]([CH2]CCC)([CH2]CCC)[O]C(=O)CCCCCCCCCCC | 19 µM (active) |
| CCC(Cc1ccccc1)(C(=O)c1ccc(N2CCOCC2)cc1)N(C)C (stereo unspecified) | inactive |
| CCC(C(=O)OCCN(CC)CC)c1ccccc1 (stereo unspecified) | inactive |
| CCC1(C)CC(=O)NC1=O (stereo unspecified) | inactive |
| CCCCN(CCCC)C(=S)SSC(=S)N(CCCC)CCCC | inactive |
| Cc1cc(O)c(C(C)C)cc1Cl | inactive |
| CN1CCCN=C1/C=C/c1cccs1 | inactive |
| CC(=O)[C@H]1CC[C@H]2[C@@H]3C=CC4=CC(=O)CC[C@@]4(C)[C@@H]3CC[C@]12C | inactive |
| Cc1ccnc2ccccc12 | inactive |
| CO[C@@]12[C@H](COC(N)=O)C3=C(C(=O)C(C)=C(N)C3=O)N1C[C@@H]1N[C@@H]12 | 6.01 µM (active) |
| Cc1cc(S(=O)(=O)O)ccc1N=Nc1c(O)ccc2ccccc12 | inactive |
| CC(C)C(OC(=O)c1ccccc1)C(C)(C)COC(=O)c1ccccc1 (stereo unspecified) | inactive |
| CC(C)(CCl)c1ccccc1 | inactive |
| c1cc[c]([Bi]([c]2ccccc2)[c]2ccccc2)cc1 | inactive |
| CC1C2CC(CC2C2CCCC(O)C2)C1(C)C (stereo unspecified) | inactive |

Assay: qHTS RealTime-Glo MT Cell Viability Assay in HEK293 cells - 32 hour (AID 1224868)
Conditions: RealTime-Glo luminescence; series mostly up to 76.8 µM
How it was run: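 Viability tracked continuously by luminescence as live cells reduce a prosubstrate for NanoLuc; HEK293 cells preincubated 5 h, compound-treated at 37 C, and read at 0, 8, 16, 24, 32 and 40 h.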

| Compound | Potency |
| --- | --- |
| OCC1CC=CCC1 (stereo unspecified) | inactive |
| NC(=O)Cn1c(=O)cc(CCN2CCN(c3nccc4sccc34)CC2)c2ccc(F)cc21 | 43.6 µM (active) |
| Cc1nccn1-c1ccc(Sc2cccc(C3(C(N)=O)CCOCC3)c2)cc1 | 1.38 µM (active) |
| CCCc1c(OCCCOc2ccc(OCC(=O)O)cc2)ccc(C(C)=O)c1O | inactive |
| O=C(N[C@@H](c1ccccc1)[C@@H]1CCCCN1)c1cccc(C(F)(F)F)c1Cl | 24.5 µM (active) |
| CCC(=O)Oc1ccc(/C(CC)=C(\CC)c2ccc(OC(=O)CC)cc2)cc1 | 17.4 µM (active) |
| C[Si](NC1CCCCC1)(NC1CCCCC1)NC1CCCCC1 | inactive |
| C[N+](C)(C)CCOC(N)=O | inactive |
| CCOC(=O)[C@@H](C)Oc1ccc(Oc2nc3ccc(Cl)cc3o2)cc1 | 21.9 µM (active) |
| Brc1cc(-c2ccc(Br)c(Br)c2Br)cc(Br)c1Br | inactive |
| CCCCCCCCCCCC(=O)[O][Sn]([CH2]CCC)([CH2]CCC)[O]C(=O)CCCCCCCCCCC | 7.56 µM (active) |
| CCC(C(=O)OCCN(CC)CC)c1ccccc1 (stereo unspecified) | inactive |
| CCC1(C)CC(=O)NC1=O (stereo unspecified) | inactive |
| CCCCN(CCCC)C(=S)SSC(=S)N(CCCC)CCCC | 43.2 µM (active) |
| Nc1ccc(Cl)cc1[N+](=O)[O-] | inactive |
| CC(C)c1nnc2ccc(-c3ocnc3-c3cc(F)ccc3F)cn12 | 21.9 µM (active) |
| CN1CCCN=C1/C=C/c1cccs1 | inactive |
| O=C(O)c1c(O)c(-c2ccccc2)nc2ccccc12 | inactive |
| O=C(CCCCCCC(=O)Nc1ccccc1)NO | 2.39 µM (active) |
| CO[C@@]12[C@H](COC(N)=O)C3=C(C(=O)C(C)=C(N)C3=O)N1C[C@@H]1N[C@@H]12 | 0.848 µM (active) |
| CC(C)C(OC(=O)c1ccccc1)C(C)(C)COC(=O)c1ccccc1 (stereo unspecified) | inactive |

Reference: PubChem BioAssay (Tox21)
